Results from PubChem BioAssay (NCI).
This is part of a sample that, as a whole, favours compounds with a hit. Of some 83,000 tested, about 20% had one in any assay.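 Compound tested at a single concentration for 48 hours in 96-well plates; a percent growth value below 10 was scored as active.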 Unmarked numbers belong to inactive results. Active and inactive are the calls of the source.

test system: OVCAR-8 ovarian; experiment: NCI-60 one-dose screen, 48 h (100 = growth as untreated, 0 = no growth, -100 = all killed); details: 10 µM unless noted

SMILES	growth
O=C(Nc1ccccc1)Oc1cccc2cccnc12	74.4%
O=c1[nH]c(-c2ccccn2)nc2sc3c(c12)CCCCCC3	29.9%
CC(=O)N(CC(O)CO)c1c(I)c(C(=O)NCCO)c(I)c(C(=O)NCC(O)CO)c1I (centres undefined)	95.9%
COc1ccc(-c2nc3sc(C)nn3c2-c2nc3cc(C)c(C)cc3[nH]2)cc1	89.6%
O=C(C[Si](CC(=O)c1cccc(C(F)(F)F)c1)CC(=O)c1cccc(C(F)(F)F)c1)c1cccc(C(F)(F)F)c1	90.9%
Cc1ccc(C2SCC(=O)N2NC(=O)c2[nH]c3ccc(F)cc3c2-c2ccccc2)cc1 (centres undefined)	92.1%
CCCCCCCCCCCCSC1=CC(=O)C=CC1=O	35.1%
O=C1/C(=C/c2ccc(Oc3ccccc3)cc2)N=C(c2ccccc2)N1CCc1cccs1	88.6%
COc1ccc(Nc2[nH]n(C3=Nc4ccccc4Sc4ccccc43)c(=O)c2C#N)cc1	40.2%
FC(F)(F)c1cc(CNc2ncc(Br)c(Cl)n2)cc(C(F)(F)F)c1	101%
COc1cc(CNCCCN2C(=O)c3ccc4c5c(ccc(c35)C2=O)C(=O)N(CCCNCc2cc(OC)c(OC)c(OC)c2)C4=O)cc(OC)c1OC	-52% (active)
CCCCc1ccc(C(O)(CCN2CC3CCC(CC3)C2)c2ccccc2)cc1 (centres undefined)	104%
CC(C)NCC(O)COc1ccc(CCOCC2CC2)cc1 (centres undefined)	93%
Oc1cccc(Nc2nc(-c3ccccn3)cs2)c1	106%
O=C(O)CCN1CCN(c2cccc(Cl)c2)CC1	99.1%
CCCCC(CCCC)(S(=O)(=O)CC)S(=O)(=O)CC	102%
COc1ccc(/C=C2\CN(Cc3cn(CCCNc4ccnc5cc(Cl)ccc45)nn3)C/C(=C\c3ccc(OC)cc3)C2=O)cc1	1.09% (active)
Cn1c2c(cc(S(=O)(=O)c3ccccc3)c1=O)CCc1c-2cnn1-c1cccc(Cl)c1	88.8%
CCOc1ccc(-c2cnnn2-c2nonc2-n2cccc2)cc1	25.9%

SMILES	growth
COc1ccc(-c2csc3c2-n2cccc2C3=O)cc1O	5.09% (active)
O=C1OCC2=C1C(c1ccc3c(c1)OCO3)CC(=O)N2c1cccc(Cl)c1 (centres undefined)	102%
COc1cc2nc(N3CCC[C@H](NC4=CC(=O)c5ccccc5C4=O)C3)nc(N)c2cc1OC	-57.2% (active)
CC1SC(c2ccc(Cl)cc2)N(CCc2cccs2)C1=O (centres undefined)	4.04% (active)
C[C@@H](Oc1cc(-c2cnn(C3CC4(CNC4)C3)c2)cnc1N)c1c(Cl)ccc(F)c1Cl	48.9%
Cc1nn(-c2ccccc2)c2nc3nc4c(c(N)c3c(-c3ccc(Cl)cc3)c12)CCC4	83%
COc1ncnc2c1ncn2C/C(Br)=C(\Br)CCl	0.995% (active)
CCOC(=O)C(CC(c1ccccc1)N1CCCCC1)[N+](=O)[O-] (centres undefined)	87.1%
O=c1nc(NO)[nH]c(=O)n1Cc1ccc(F)cc1	109%
CCN(CC)CCCNc1ccc(C)c2sc3ccccc3c(=O)c12	43.2%
Cn1cc(C(=O)NCCC(=N)N)cc1NC(=O)CN=C(N)N	106%
Cc1cc(=O)c2c(C)ccc(C)c2[nH]1	94.5%
COc1ccc(OC2=C(C#N)C(=N)N3c4ccccc4Sc4ccccc4C3N2)cc1 (centres undefined)	102%
O=c1onc(-c2ccccc2)c2ccccc12	103%
O=C1C(Cl)=C(NCCCN2CCOCC2)C(=O)c2ccccc21	96.1%
CCCCc1ccc(NC(=O)C(F)(F)F)cc1	95.1%
O=C1CC(c2ccsc2)c2snc(-c3ccc(Cl)cc3)c2N1 (centres undefined)	40.8%
COc1ccc2nc(-n3nc(C)cc3C)c(-n3nc(C)cc3C)nc2c1	126%

test system: OVCAR-5 ovarian; experiment: as above; details: 10 µM unless noted

SMILES	growth
O=C(Nc1ccccc1)Oc1cccc2cccnc12	92.9%
O=c1[nH]c(-c2ccccn2)nc2sc3c(c12)CCCCCC3	58.6%
CC(=O)N(CC(O)CO)c1c(I)c(C(=O)NCCO)c(I)c(C(=O)NCC(O)CO)c1I (centres undefined)	99.8%
COc1ccc(-c2nc3sc(C)nn3c2-c2nc3cc(C)c(C)cc3[nH]2)cc1	103%
O=C(C[Si](CC(=O)c1cccc(C(F)(F)F)c1)CC(=O)c1cccc(C(F)(F)F)c1)c1cccc(C(F)(F)F)c1	91.4%
Cc1ccc(C2SCC(=O)N2NC(=O)c2[nH]c3ccc(F)cc3c2-c2ccccc2)cc1 (centres undefined)	99.9%
CCCCCCCCCCCCSC1=CC(=O)C=CC1=O	89.7%
O=C1/C(=C/c2ccc(Oc3ccccc3)cc2)N=C(c2ccccc2)N1CCc1cccs1	109%
COc1ccc(Nc2[nH]n(C3=Nc4ccccc4Sc4ccccc43)c(=O)c2C#N)cc1	102%
FC(F)(F)c1cc(CNc2ncc(Br)c(Cl)n2)cc(C(F)(F)F)c1	102%
COc1cc(CNCCCN2C(=O)c3ccc4c5c(ccc(c35)C2=O)C(=O)N(CCCNCc2cc(OC)c(OC)c(OC)c2)C4=O)cc(OC)c1OC	-67.7% (active)
CCCCc1ccc(C(O)(CCN2CC3CCC(CC3)C2)c2ccccc2)cc1 (centres undefined)	90.9%
CC(C)NCC(O)COc1ccc(CCOCC2CC2)cc1 (centres undefined)	107%
Oc1cccc(Nc2nc(-c3ccccn3)cs2)c1	110%
O=C(O)CCN1CCN(c2cccc(Cl)c2)CC1	98.9%
CCCCC(CCCC)(S(=O)(=O)CC)S(=O)(=O)CC	103%
COc1ccc(/C=C2\CN(Cc3cn(CCCNc4ccnc5cc(Cl)ccc45)nn3)C/C(=C\c3ccc(OC)cc3)C2=O)cc1	120%
Cn1c2c(cc(S(=O)(=O)c3ccccc3)c1=O)CCc1c-2cnn1-c1cccc(Cl)c1	93%
CCOc1ccc(-c2cnnn2-c2nonc2-n2cccc2)cc1	41.1%

SMILES	growth
COc1ccc(-c2csc3c2-n2cccc2C3=O)cc1O	84.5%
O=C1OCC2=C1C(c1ccc3c(c1)OCO3)CC(=O)N2c1cccc(Cl)c1 (centres undefined)	106%
COc1cc2nc(N3CCC[C@H](NC4=CC(=O)c5ccccc5C4=O)C3)nc(N)c2cc1OC	125%
CC1SC(c2ccc(Cl)cc2)N(CCc2cccs2)C1=O (centres undefined)	8.29% (active)
C[C@@H](Oc1cc(-c2cnn(C3CC4(CNC4)C3)c2)cnc1N)c1c(Cl)ccc(F)c1Cl	38.1%
Cc1nn(-c2ccccc2)c2nc3nc4c(c(N)c3c(-c3ccc(Cl)cc3)c12)CCC4	93.2%
COc1ncnc2c1ncn2C/C(Br)=C(\Br)CCl	62.1%
CCOC(=O)C(CC(c1ccccc1)N1CCCCC1)[N+](=O)[O-] (centres undefined)	104%
O=c1nc(NO)[nH]c(=O)n1Cc1ccc(F)cc1	104%
CCN(CC)CCCNc1ccc(C)c2sc3ccccc3c(=O)c12	56.4%
Cn1cc(C(=O)NCCC(=N)N)cc1NC(=O)CN=C(N)N	88.9%
Cc1cc(=O)c2c(C)ccc(C)c2[nH]1	97.3%
COc1ccc(OC2=C(C#N)C(=N)N3c4ccccc4Sc4ccccc4C3N2)cc1 (centres undefined)	102%
O=c1onc(-c2ccccc2)c2ccccc12	116%
O=C1C(Cl)=C(NCCCN2CCOCC2)C(=O)c2ccccc21	111%
CCCCc1ccc(NC(=O)C(F)(F)F)cc1	99.6%
O=C1CC(c2ccsc2)c2snc(-c3ccc(Cl)cc3)c2N1 (centres undefined)	47.7%
COc1ccc2nc(-n3nc(C)cc3C)c(-n3nc(C)cc3C)nc2c1	103%
